About 83,000 compounds went through this panel and 20% of them were active in at least one assay; those are over-represented in the sample as a whole.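 Single-concentration screen, 48 h exposure, 96-well plates. Endpoint: percent growth. Below 10 = active.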 Activity calls are given as the source filed them.
Experiments:
Experiment in all cases: NCI-60 one-dose screen, 48 h (100 = growth as untreated, 0 = no growth, -100 = all killed)
Settings in all cases: 10 µM unless noted
SR leukemia = test system: SR leukemia
RPMI-8226 leukemia = test system: RPMI-8226 leukemia
OVCAR-8 ovarian = test system: OVCAR-8 ovarian
OVCAR-5 ovarian = test system: OVCAR-5 ovarian
OVCAR-4 ovarian = test system: OVCAR-4 ovarian
SK-OV-3 ovarian = test system: SK-OV-3 ovarian
IGROV1 ovarian = test system: IGROV1 ovarian
OVCAR-3 ovarian = test system: OVCAR-3 ovarian
HS 578T breast = test system: HS 578T breast
NCI/ADR-RES ovarian = test system: NCI/ADR-RES ovarian
T-47D breast = test system: T-47D breast
BT-549 breast = test system: BT-549 breast
MDA-MB-435 melanoma = test system: MDA-MB-435 melanoma
SW-620 colon = test system: SW-620 colon
MCF7 breast = test system: MCF7 breast
HCT-116 colon = test system: HCT-116 colon
HCC-2998 colon = test system: HCC-2998 colon
KM12 colon = test system: KM12 colon

Measured: growth

CN1C(=O)/C(=C/c2ccc(C(=O)Nc3ncc(Cc4ccc(F)cc4)s3)cc2)SC1=S
inactive: SR leukemia 44.5% | RPMI-8226 leukemia 54.6% | OVCAR-8 ovarian 57.9% | OVCAR-5 ovarian 61.2% | OVCAR-4 ovarian 60.1% | SK-OV-3 ovarian 40.3% | IGROV1 ovarian 54.3% | OVCAR-3 ovarian 27.7% | HS 578T breast 37.9% | NCI/ADR-RES ovarian 28.7% | T-47D breast 34.5% | BT-549 breast 54.9% | SW-620 colon 28.8% | MCF7 breast 46.8% | HCT-116 colon 32.6% | HCC-2998 colon 41.1% | KM12 colon 15.6%
active: MDA-MB-435 melanoma -36.3%

N=c1c2c(=N)n3c(nc2nc2n1-c1ccccc1Sc1ccccc1-2)sc1cc(Cl)ccc13
active: OVCAR-4 ovarian 8.65% | OVCAR-3 ovarian 7.88% | T-47D breast 6.16% | MCF7 breast -2.03% | HCC-2998 colon -18.6%
inactive: SR leukemia 25.9% | RPMI-8226 leukemia 14.5% | OVCAR-8 ovarian 26.5% | OVCAR-5 ovarian 92.2% | SK-OV-3 ovarian 49.6% | IGROV1 ovarian 38.7% | HS 578T breast 32% | NCI/ADR-RES ovarian 30.1% | BT-549 breast 42.2% | MDA-MB-435 melanoma 21.1% | SW-620 colon 32.4% | HCT-116 colon 10.7% | KM12 colon 19.9%

N=C(N)SCc1cccc2c(CSC(=N)N)cccc12
inactive: SR leukemia 92.9% | RPMI-8226 leukemia 107% | OVCAR-8 ovarian 102% | OVCAR-5 ovarian 92.4% | OVCAR-4 ovarian 116% | SK-OV-3 ovarian 113% | IGROV1 ovarian 99.2% | OVCAR-3 ovarian 102% | HS 578T breast 100% | NCI/ADR-RES ovarian 105% | T-47D breast 96.2% | BT-549 breast 107% | MDA-MB-435 melanoma 107% | SW-620 colon 103% | MCF7 breast 98.2% | HCT-116 colon 101% | HCC-2998 colon 104% | KM12 colon 94.5%

CC1(C)CC[C@]2(C(=O)N3CCOCC3)CC[C@]3(C)C(=CC[C@@H]4[C@@]5(C)C/C(=C/c6ccncc6)C(=O)C(C)(C)[C@@H]5CC[C@]43C)[C@@H]2C1
inactive: OVCAR-8 ovarian 34% | OVCAR-5 ovarian 30.3% | OVCAR-4 ovarian 14.2% | SK-OV-3 ovarian 28.9% | IGROV1 ovarian 33.1% | OVCAR-3 ovarian 16.1% | HS 578T breast 27.5% | NCI/ADR-RES ovarian 26.2% | T-47D breast 20.2% | SW-620 colon 10.4%
active: SR leukemia -31.3% | RPMI-8226 leukemia -33.5% | BT-549 breast -2.62% | MDA-MB-435 melanoma 6.81% | MCF7 breast 8.43% | HCT-116 colon -32.6% | HCC-2998 colon -24.5% | KM12 colon 6.58%

COc1ccc(NC(=O)c2sc3nc4c(cc3c2N)CCCC4)cc1
inactive: RPMI-8226 leukemia 14.8% | OVCAR-8 ovarian 25.5% | OVCAR-5 ovarian 78.8% | OVCAR-4 ovarian 57.3% | SK-OV-3 ovarian 39.4% | IGROV1 ovarian 53.8% | OVCAR-3 ovarian 11.1% | HS 578T breast 43.4% | T-47D breast 32.4% | BT-549 breast 51.3% | SW-620 colon 36.7% | MCF7 breast 19.2% | HCT-116 colon 30.3% | HCC-2998 colon 52.8% | KM12 colon 25.8%
active: SR leukemia 1.36% | NCI/ADR-RES ovarian 5.47% | MDA-MB-435 melanoma -20.9%

CCNC(=O)Oc1ccc(/C(=C(/C)Cc2ccc(OC)cc2)c2ccc(OCCN3CCCCCC3)cc2)cc1
inactive: RPMI-8226 leukemia 20.3% | OVCAR-8 ovarian 75.4% | OVCAR-5 ovarian 94.8% | OVCAR-4 ovarian 87.9% | SK-OV-3 ovarian 87.7% | IGROV1 ovarian 78% | OVCAR-3 ovarian 59.5% | HS 578T breast 67.2% | NCI/ADR-RES ovarian 76.7% | T-47D breast 35.9% | BT-549 breast 89.1% | MDA-MB-435 melanoma 81.6% | SW-620 colon 70.7% | MCF7 breast 22.2% | HCT-116 colon 56.3% | HCC-2998 colon 63.3% | KM12 colon 53.9%
active: SR leukemia -51.7%

C=C1C(=O)O[C@H]2[C@H]1CC/C(COC(=O)NCCCCCCCCNC(=O)OC/C1=C/CC[C@@]3(C)O[C@H]3[C@H]3OC(=O)C(=C)[C@@H]3CC1)=C\CC[C@@]1(C)O[C@@H]21
active: SR leukemia -37.6% | RPMI-8226 leukemia -42.8% | OVCAR-8 ovarian -51.2% | OVCAR-5 ovarian -79.6% | OVCAR-4 ovarian -82.9% | IGROV1 ovarian -74.3% | OVCAR-3 ovarian -94.1% | T-47D breast -45.7% | BT-549 breast -88.2% | MDA-MB-435 melanoma -89.9% | SW-620 colon -74.7% | MCF7 breast -55.2% | HCT-116 colon -79.2% | HCC-2998 colon -65.5% | KM12 colon -43.9%
inactive: SK-OV-3 ovarian 34.4% | HS 578T breast 17.4% | NCI/ADR-RES ovarian 43.9%

CCCCNC1=C(OCC)C(=O)c2ccccc2C1=O
inactive: SR leukemia 112% | RPMI-8226 leukemia 88.1% | OVCAR-8 ovarian 101% | OVCAR-5 ovarian 150% | OVCAR-4 ovarian 94.3% | SK-OV-3 ovarian 119% | IGROV1 ovarian 115% | OVCAR-3 ovarian 98.3% | HS 578T breast 84.2% | NCI/ADR-RES ovarian 97.3% | T-47D breast 89.6% | BT-549 breast 76.5% | MDA-MB-435 melanoma 96.8% | SW-620 colon 104% | MCF7 breast 76.3% | HCT-116 colon 80.3% | HCC-2998 colon 95.1% | KM12 colon 93.7%

CCCCCCOC(=O)CC1=C(C)/C(=C/c2[nH]c(-c3ccc[nH]3)cc2OC)N=C1C
active: SR leukemia -44.5% | RPMI-8226 leukemia -52.3% | OVCAR-8 ovarian -55.1% | OVCAR-5 ovarian -9.61% | OVCAR-4 ovarian -29.2% | SK-OV-3 ovarian -34.5% | IGROV1 ovarian -8.74% | OVCAR-3 ovarian -93.9% | HS 578T breast -27% | NCI/ADR-RES ovarian -49.4% | T-47D breast -32.8% | BT-549 breast -33.9% | MDA-MB-435 melanoma -82.4% | SW-620 colon -74% | MCF7 breast -24.1% | HCT-116 colon -79% | HCC-2998 colon -47.5% | KM12 colon -51.4%

C[Se]C(=O)CC1=C2C=C(F)C=CC2/C(=C\c2ccc(S(C)=O)cc2)C1C (stereo not drawn)
active: RPMI-8226 leukemia -23.9% | OVCAR-8 ovarian -66.1% | SK-OV-3 ovarian 6.54% | OVCAR-3 ovarian -7.75% | HS 578T breast 2.31% | NCI/ADR-RES ovarian 2.59% | BT-549 breast -89.8% | MDA-MB-435 melanoma -25.9% | SW-620 colon 4.55% | HCT-116 colon 7.49%
inactive: SR leukemia 22.5% | OVCAR-5 ovarian 17.6% | OVCAR-4 ovarian 26.7% | IGROV1 ovarian 21.3% | T-47D breast 48.7% | MCF7 breast 15.5% | HCC-2998 colon 68.9% | KM12 colon 50.1%

Cn1ncc2ccc(-c3nc(-c4ccccc4)[nH]c3-c3n[nH]c(=O)n3C3CC3)cc21
inactive: SR leukemia 82.9% | RPMI-8226 leukemia 94% | OVCAR-8 ovarian 99% | OVCAR-5 ovarian 98% | OVCAR-4 ovarian 93.6% | SK-OV-3 ovarian 94.5% | IGROV1 ovarian 111% | OVCAR-3 ovarian 107% | HS 578T breast 100% | NCI/ADR-RES ovarian 107% | T-47D breast 82.7% | BT-549 breast 106% | MDA-MB-435 melanoma 100% | SW-620 colon 100% | MCF7 breast 90.2% | HCT-116 colon 86.3% | HCC-2998 colon 103% | KM12 colon 99.2%

O=C(OC[C@@H]1CO1)c1cccc2c(=O)c3ccccc3[nH]c12
active: SR leukemia 9.87% | RPMI-8226 leukemia -11.7% | OVCAR-8 ovarian -56% | OVCAR-5 ovarian -21.4% | OVCAR-4 ovarian -27% | SK-OV-3 ovarian -38.5% | IGROV1 ovarian -13.7% | OVCAR-3 ovarian -25.7% | HS 578T breast -21.5% | NCI/ADR-RES ovarian -16.3% | T-47D breast -9.67% | BT-549 breast -31.6% | MDA-MB-435 melanoma -81.7% | SW-620 colon -24.7% | MCF7 breast 0.0356% | HCT-116 colon 2.66% | HCC-2998 colon -66.2% | KM12 colon -65.5%

COc1ccc(/C=C/C(=O)c2ccc(Nc3nc(Nc4ccc(F)cc4)nc(Nc4ccc(Cl)cc4)n3)cc2)cc1
active: SR leukemia -2.35%
inactive: RPMI-8226 leukemia 58.5% | OVCAR-8 ovarian 97.1% | OVCAR-5 ovarian 111% | OVCAR-4 ovarian 98% | SK-OV-3 ovarian 122% | IGROV1 ovarian 81.2% | OVCAR-3 ovarian 113% | HS 578T breast 101% | NCI/ADR-RES ovarian 92.4% | T-47D breast 67.3% | BT-549 breast 116% | MDA-MB-435 melanoma 97.3% | SW-620 colon 104% | MCF7 breast 72.2% | HCT-116 colon 91.8% | HCC-2998 colon 51.3% | KM12 colon 166%

Cc1cc(C)c(-c2c(O)c(Br)c(-c3c(C)cc(C)c(Br)c3C)c(O)c2Br)c(C)c1Br
active: OVCAR-8 ovarian 2.91% | IGROV1 ovarian -29.9% | OVCAR-3 ovarian -24.1% | T-47D breast -19.4% | SW-620 colon 3.38% | MCF7 breast 6.48% | HCT-116 colon 9.25%
inactive: SR leukemia 18.5% | RPMI-8226 leukemia 26.3% | OVCAR-5 ovarian 64.9% | OVCAR-4 ovarian 23.7% | SK-OV-3 ovarian 46.7% | HS 578T breast 41.5% | NCI/ADR-RES ovarian 44.1% | BT-549 breast 22.2% | MDA-MB-435 melanoma 13.1% | HCC-2998 colon 37.3% | KM12 colon 12.2%

Clc1nn2c(Cn3cnc4c(NCc5ccccc5)ncnc43)nnc2c2ccccc12
active: SK-OV-3 ovarian -18.5%
inactive: SR leukemia 17.2% | RPMI-8226 leukemia 37.7% | OVCAR-8 ovarian 33.2% | OVCAR-5 ovarian 74.2% | OVCAR-4 ovarian 37.9% | IGROV1 ovarian 24.8% | OVCAR-3 ovarian 45.8% | HS 578T breast 40.1% | NCI/ADR-RES ovarian 40.6% | T-47D breast 18.2% | BT-549 breast 25.8% | MDA-MB-435 melanoma 30.6% | SW-620 colon 48.2% | MCF7 breast 62.1% | HCT-116 colon 21.9% | HCC-2998 colon 56.1% | KM12 colon 58.9%

Cc1[nH]c(C(=O)Nc2cccc(OC3CCNCC3)c2)c(Cl)c1Cl
active: SW-620 colon 0.537% | HCC-2998 colon 2.97%
inactive: SR leukemia 13.6% | RPMI-8226 leukemia 43.2% | OVCAR-8 ovarian 94.2% | OVCAR-5 ovarian 95.4% | OVCAR-4 ovarian 98.6% | SK-OV-3 ovarian 96.5% | IGROV1 ovarian 60.6% | OVCAR-3 ovarian 82.4% | HS 578T breast 56.6% | NCI/ADR-RES ovarian 89.2% | T-47D breast 87.9% | BT-549 breast 84.6% | MDA-MB-435 melanoma 43% | MCF7 breast 47.4% | HCT-116 colon 46.2% | KM12 colon 57%
